In ChEMBL document CHEMBL1157539, “Thousands of chemical starting points for antimalarial lead identification” (Nature, 2010):

What was measured:
Type in all cases: functional
Plasmodium falciparum [1] = test: GSK_TCMDC: Inhibition of Plasmodium falciparum 3D7 in whole red blood cells, using parasite LDH activity as an index of growth. Test compounds present at 2uM
Plasmodium falciparum [2] = test: GSK_TCMDC: Inhibition of Plasmodium falciparum Dd2 in whole red blood cells, using parasite LDH activity as an index of growth. Test compounds present at 2uM
HepG2 = test: GSK_TCMDC: Percent inhibition of human HepG2 cell line. Test compounds present at 10uM.

SMILES | Inhibition (Plasmodium falciparum [1]) [%] | Inhibition (Plasmodium falciparum [2]) [%] | Inhibition (HepG2) [%]
CN1CCCN(Cc2ccc(-c3cccc(NC(=O)c4ccc(Cl)cc4)c3)cc2)CC1.O=C(O)C(F)(F)F | 98 | 50 | 34
Cc1n[nH]c2cc(Nc3ccnc(Nc4cccc(CN5CCOCC5)c4)n3)ccc12 | 83 | 0 | 33
COc1ccc2nccc([C@@H](O)CN3CCC(NC(=O)c4ccc5nc(-n6cccc6)sc5c4)CC3)c2c1 | 90 | 40 | 26
COc1cc2nc(N3CCN(C(=O)c4c(Cl)nsc4-c4ccccc4Cl)CC3)nc(N)c2cc1OC.O=C(O)C(F)(F)F | 100 | 100 | 57
